Results reported in the supplement of paper PMC3334620.
Over roughly 33,000 sequences, “E-score (-0.5 to 0.5)” has its median near -0.015; the highest 2% begin near 0.3. The full list was thinned out, with the highest values kept by preference.

Each sequence was assayed against T1, Abf1 (UniProt P14164) (assay: PBM E-score (8-mer binding enrichment) (E-score (-0.5 to 0.5)); higher = stronger / more preferred TF binding). Conditions: protein concentration: 200 nM; construct: GST-full length.
T1 sequence: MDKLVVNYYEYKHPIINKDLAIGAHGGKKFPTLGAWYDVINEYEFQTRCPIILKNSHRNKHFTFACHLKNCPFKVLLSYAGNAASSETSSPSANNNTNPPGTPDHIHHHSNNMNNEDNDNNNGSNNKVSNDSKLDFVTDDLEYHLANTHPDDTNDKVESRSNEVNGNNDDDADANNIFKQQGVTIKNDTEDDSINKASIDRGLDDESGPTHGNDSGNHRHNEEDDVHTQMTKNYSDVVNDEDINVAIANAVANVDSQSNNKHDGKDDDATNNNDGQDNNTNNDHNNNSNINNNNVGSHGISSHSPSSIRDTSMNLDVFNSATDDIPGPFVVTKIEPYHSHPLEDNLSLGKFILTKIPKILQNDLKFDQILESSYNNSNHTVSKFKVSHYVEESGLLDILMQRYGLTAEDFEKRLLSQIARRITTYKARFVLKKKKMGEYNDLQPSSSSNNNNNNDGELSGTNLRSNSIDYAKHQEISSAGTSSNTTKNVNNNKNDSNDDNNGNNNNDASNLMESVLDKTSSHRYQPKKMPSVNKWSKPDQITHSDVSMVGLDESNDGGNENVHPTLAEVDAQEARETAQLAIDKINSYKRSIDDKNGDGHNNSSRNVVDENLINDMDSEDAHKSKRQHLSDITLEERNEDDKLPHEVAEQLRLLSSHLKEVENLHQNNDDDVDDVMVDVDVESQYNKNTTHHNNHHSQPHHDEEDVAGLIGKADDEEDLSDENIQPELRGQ
Method in brief: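 For each ungapped eight-base word taken together with its reverse complement, the Universal PBM Analysis Suite assigned an E-score. Binding data came from GST-tagged yeast transcription factors, applied at about 100-200 nM, on universal all-10-mer Agilent arrays made double-stranded by primer extension. Fluorescent anti-GST marked bound protein, and scans were normalised with masliner.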

Row | Sequence | PBM E-score
1 | ACGACGGA | 0.251
2 | CGAACAGC | -0.165
3 | CGAAGGGA | -0.118
4 | ACCTGCAT | 0.013
5 | TAGTGTCA | 0.117
6 | ATAATTAT | 0.303
7 | AAGATCCT | 0.0788
8 | GTGACCAC | 0.175
9 | AAACGATA | 0.376
10 | ATAATAAA | 0.2
11 | CACCCGCA | -0.205
12 | GACTGTGC | 0.0177
13 | ACAGTGAT | 0.294
14 | ATTATGCA | -0.114
15 | CGAAGTGA | 0.272
16 | AAGGCTCG | -0.0968
17 | AAATATGC | 0.0361
18 | ATTTAAAT | 0.189
19 | GTGATTAA | 0.249
20 | ATGACCTA | 0.235
21 | TCGACGAA | 0.349
22 | GATGATCC | 0.0853

Row | Sequence | PBM E-score
23 | CCAAAAGC | -0.0875
24 | GACTTCTC | 0.167
25 | CCTCCGCC | -0.059
26 | ATAAGATG | 0.201
27 | GGATAACA | 0.0228
28 | GCCGTAGA | 0.371
29 | CTGTCGCC | -0.202
30 | GTTAACGA | 0.252
31 | CTGTTTGC | 0.0145
32 | CGACATCC | 0.121
33 | GAAATCAC | 0.322
34 | AGAATGTC | 0.188
35 | GCCGTACA | 0.294
36 | AAGTGATG | 0.314
37 | ATAACGAG | 0.24
38 | TCATGACA | 0.323
39 | GTTCGTGA | 0.254
40 | CTTCGACC | -0.0331
41 | ATAATCAC | 0.331
42 | AAGCGCCA | -0.247
43 | GACGACAC | 0.252
44 | TGTACGAA | 0.427

Row | Sequence | PBM E-score
45 | AAGGGACC | 0.0128
46 | GGCGTACA | 0.0819
47 | GGTGATCA | 0.305
48 | CGACGACA | 0.311
49 | AGTCACTA | 0.315
50 | CATGACAA | 0.238
51 | ACTAAAAG | 0.0434
52 | GCACACAA | -0.00644
53 | AAAAACGT | 0.0618
54 | CTATACGC | -0.0573
55 | GGAGAGCA | -0.253
56 | TGATGTAA | 0.145
57 | CGACGCGA | -0.0138
58 | CCAACAGG | -0.363
59 | TAGTACCA | -0.0108
60 | ATGATAGA | 0.103
61 | AAACCGGT | -0.0782
62 | ACAACGCT | -0.0795
63 | GTGGACAA | 0.133
64 | AACGAAAC | 0.101
65 | ATGCACGC | -0.131
66 | GACTCATA | -0.0291

Row | Sequence | PBM E-score
67 | GCTGACAA | 0.0133
68 | GCTCCTGA | -0.23
69 | CTTACGAA | 0.216
70 | CGTACAGC | -0.0515
71 | ATCACGTA | 0.218
72 | AATGATGC | 0.196
73 | ACCACGCT | -0.0224
74 | ATACGGAC | 0.142
75 | ATATAAAC | 0.0743
76 | GGAGCCCC | -0.293
77 | GTGATAAA | 0.412
78 | CTGGCACA | 0.00341
79 | GCAGGTAC | -0.221
80 | ATCGTCAG | 0.154
81 | ATTAAGCC | 0.0493
82 | GAAAACTA | -0.0964
83 | CCTACGTA | -0.0223
84 | TGGTGGAA | -0.0333
85 | GGTAATAC | 0.099
86 | CGTCACTC | 0.173
87 | AAGAGAAA | -0.0161
88 | CAAAATCA | 0.173

Row | Sequence | PBM E-score
89 | AGTGGATC | -0.0658
90 | GATCGCGA | 0.315
91 | TACGAACA | 0.351
92 | ACGAAGTA | 0.169
93 | CCTCCGTA | 0.116
94 | GTAATAAA | 0.313
95 | CTCATTTC | 0.0189
96 | AACGTCAT | 0.217
97 | CTGCCATA | -0.0819
98 | GATACGAC | 0.148
99 | ATTCGTAC | 0.408
100 | CGTACAGA | 0.308
101 | ACTTACGA | 0.325
102 | CTGTACGC | -0.106
103 | CACGGCGG | 0.00732
104 | CTTCGTGA | 0.317
105 | ACCGTATC | 0.225
106 | CATTAGGC | 0.0172
107 | ACTCGGAG | -0.00102
108 | AACACCAC | 0.00166
109 | ACTGTATG | -0.184
110 | CTCGACAA | -0.0758
